Our source for the activity change, negative = inhibition and Gaussia minus Italica difference values is PubChem BioAssay AID1224904 (Broad Institute, 2016).

Several values for one entry are separate records, joined by “and”; a condition that tells them apart may be missing. Identical values can stand only once. Among all 37,000 compounds or so, about 290 (0.78%) were called active. Another 10% or so got no clear call; they are omitted.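 Rule for the calls: active = mean inhibition of at least 10% in the main channel, exceeding the control channel by a set limit; inconclusive = inhibition of 10% or more but channel gap under a set limit; inactive = mean inhibition below 10%.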 Shown is part of a subset that was picked to be rich in actives.

The nature of the experiment: inhibitors of DUX4-driven ZSCAN4 reporter expression, primary screen, 293T cells, Gaussia and Italica luciferase (AID 1224904).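 For activity change, negative = inhibition: 0% = median of neutral control wells and -100% = median of positive control wells.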 As to conditions: 293T-iDUX4 ZSCAN4-Gaussia luciferase reporter, 24 h, stronger effect = lower value, concentration not given here; for Gaussia minus Italica difference: measured here: selective DUX4 reporter inhibition.
Where [1] appears, read: measured here: Italica tet-on control reporter.

With `C[C@H]1CN([C@@H](C)CO)S(=O)(=O)c2ccc(-c3ccncc3)cc2O[C@H]1CN(C)S(C)(=O)=O`, the activity change, negative = inhibition is -0.678% (inactive) and the Gaussia minus Italica difference is -5.48%. Moreover, the activity change, negative = inhibition under setting [1] was 4.8%.
Take `CCCNC(=O)[C@@H]1[C@@H](CO)[C@@H]2Cn3c(cccc3=O)[C@H]1N2C(=O)Nc1cc(F)ccc1F`: the activity change, negative = inhibition is 6.78% (inactive) and the Gaussia minus Italica difference was -3.98%. Besides, the activity change, negative = inhibition under setting [1] was 10.8%.
Take `O=C(c1ccccc1F)N1C[C@@H]2[C@H](c3ccccc31)[C@H](CO)N2C(=O)C1CCCC1`: the activity change, negative = inhibition was 1.9% (inactive) and the Gaussia minus Italica difference was found to be -1.83%. For the same compound, under setting [1], the activity change, negative = inhibition was 3.72%.
For `COc1cccc(-c2ccc([C@@H]3[C@@H](CO)N(C(=O)c4ccccn4)[C@H]3C#N)cc2)c1`, the activity change, negative = inhibition was 5.81% (inactive) and the Gaussia minus Italica difference was 7.74%. In addition, the activity change, negative = inhibition under setting [1] came out at -1.92%.
Regarding `C[C@@H]1CN([C@@H](C)CO)C(=O)c2c(c3ccccc3n2C)-c2ccccc2CO[C@H]1CN(C)S(=O)(=O)c1cccs1`, the activity change, negative = inhibition is -5.46% (inactive) and the Gaussia minus Italica difference was -4.37%. Further, the activity change, negative = inhibition under setting [1] amounted to -1.09%.
On to `CCC(=O)N1CCC2(CC1)CN(Cc1cccc(Cl)c1)[C@@H](CO)c1c2c2ccc(OC)cc2n1C`, for which the activity change, negative = inhibition is -5.44% (inactive) and the Gaussia minus Italica difference was -2.02%. For the same compound, the activity change, negative = inhibition under setting [1] came to -3.43%.
As for `COc1ccccc1CN1[C@@H]2CNC[C@H]1C2c1ccc(-c2cccc(C#N)c2)cc1` (some centres undefined), the activity change, negative = inhibition is 2.24% (inactive) and -7% (inactive); the Gaussia minus Italica difference is -5.67% and 6.5%. Also, the activity change, negative = inhibition under setting [1] was 7.91% and -13.5%.
In the case of `CC(C)[C@@H]1COCn2nncc2CCCC(=O)N1`, the activity change, negative = inhibition is -6.02% (inactive) and the Gaussia minus Italica difference is -13.2%. Further, under setting [1], the activity change, negative = inhibition came out at 7.14%.
Consider `C[C@@H]1CN([C@H](C)CO)S(=O)(=O)c2ccc(C#CC3CCCC3)cc2O[C@@H]1CN(C)Cc1ccccc1C(=O)O`, for which the activity change, negative = inhibition is -1.04% (inactive) and the Gaussia minus Italica difference was 1.03%. Moreover, the activity change, negative = inhibition under setting [1] is -2.07%.
Take `C[C@H](CO)N1C[C@H](C)[C@@H](CN(C)Cc2ccc(C(F)(F)F)cc2)OCc2ccccc2-c2c(n(C)c3ccccc23)C1=O`: the activity change, negative = inhibition is -40.3% (active) and the Gaussia minus Italica difference was -29.3%. Besides, under setting [1], the activity change, negative = inhibition was -11%.
For `CCC(=O)N1CC2(C1)CN(Cc1nccs1)[C@@H](CO)c1c2c2ccc(OC)cc2n1C`, in that order: 20% (inactive), 17.3% and 2.76%.
For `O=C([C@H]1[C@H](CO)[C@H]2Cn3c(cccc3=O)[C@@H]1N2Cc1cocn1)N1CCCCC1`, in that order: 0.941% (inactive), -0.343% and 1.28%.
For the compound `COc1ccc2c3c([nH]c2c1)[C@@H](CO)N(Cc1cc(F)ccc1F)CC31CN(C(=O)C2CCC2)C1`, the activity change, negative = inhibition is -77.2% (active) and the Gaussia minus Italica difference is -33.6%. Further, the activity change, negative = inhibition under setting [1] was -43.6%.
On to `OC[C@H]1[C@@H](c2ccc(C#CC3(O)CCCC3)cc2)[C@H]2CN(Cc3cncnc3)CCCCN21`, for which the activity change, negative = inhibition was 13.2% (inactive) and the Gaussia minus Italica difference was determined as 0.35%. For the same compound, the activity change, negative = inhibition under setting [1] is 12.8%.
Taken in the same sequence, the figures for `O=C(Nc1cccc(F)c1)N1CCCCN2[C@H](CO)[C@H](c3ccc(C#CC4CC4)cc3)[C@@H]2C1` were -32.4% (active), -37.5% and 5.1%.
For the compound `Cc1ccccc1-c1ccc(C2[C@@H]3CN(C(=O)C4CCCCC4)C[C@H]2N3)cc1` (some centres undefined), the activity change, negative = inhibition was -6.47% (inactive) and the Gaussia minus Italica difference is -6.12%. The activity change, negative = inhibition under setting [1] amounted to -0.357%.
Take `C[C@@H]1CN([C@@H](C)CO)C(=O)Cc2cc(NC(=O)Nc3cccc4ccccc34)ccc2O[C@H]1CN(C)S(=O)(=O)c1ccc(Cl)cc1`: the activity change, negative = inhibition is -2.17% (inactive) and the Gaussia minus Italica difference is -5.4%. Also, the activity change, negative = inhibition under setting [1] was 3.22%.
Taken in the same sequence, the figures for `C[C@H](O)C#Cc1ccc([C@@H]2[C@H](CO)N3CCCCN(CC4CC4)C[C@@H]23)cc1` were 4.25% (inactive), -4.76% and 9.01%.
`COC(=O)[C@@H]1[C@@H](CO)[C@@H]2Cn3c(ccc(-c4ccccc4F)c3=O)[C@@H]2N1CC1CCOCC1`: the activity change, negative = inhibition was -4.32% (inactive) and the Gaussia minus Italica difference is -12.8%. Moreover, the activity change, negative = inhibition under setting [1] is 8.44%.
Regarding `CCCNC(=O)[C@@H]1[C@@H](CO)[C@@H]2Cn3c(cccc3=O)[C@H]1N2C(=O)C1CCC1`, the activity change, negative = inhibition was -0.71% (inactive) and the Gaussia minus Italica difference is -2.29%. In addition, the activity change, negative = inhibition under setting [1] came out at 1.58%.
Regarding `Cc1ccccc1S(=O)(=O)N(C)C[C@@H]1OCc2ccccc2-c2c(n(C)c3ccccc23)C(=O)N([C@H](C)CO)C[C@H]1C`, the activity change, negative = inhibition was -34% (active) and the Gaussia minus Italica difference was -27.3%. Also, the activity change, negative = inhibition under setting [1] was -6.75%.
Take `COc1ccc2c3c([nH]c2c1)[C@H](CO)N(C(=O)C1CCOCC1)CC31CN(S(C)(=O)=O)C1`: the activity change, negative = inhibition was -4.43% (inactive) and the Gaussia minus Italica difference was -5.7%. In addition, the activity change, negative = inhibition under setting [1] is 1.27%.
Regarding `C[C@@H]1CN([C@H](C)CO)C(=O)c2c(c3ccccc3n2C)-c2ccccc2CO[C@@H]1CN(C)Cc1ccc(F)cc1`, the activity change, negative = inhibition was -34.5% (active) and the Gaussia minus Italica difference was -25.8%. Besides, the activity change, negative = inhibition under setting [1] is -8.76%.
Turning to `C/C=C/c1ccc(C2[C@H]3CNC[C@@H]2N3C(=O)Nc2cc(F)ccc2F)cc1` (some centres undefined), the activity change, negative = inhibition is 15.1% (inactive) and 2.98% (inactive); the Gaussia minus Italica difference was 11.2% and 0.626%. Also, the activity change, negative = inhibition under setting [1] was 3.89% and 2.36%.
For the compound `COCC(=O)N1[C@H](CNC(=O)c2ccccn2)[C@H](c2ccccc2)[C@@H]1CO`, the activity change, negative = inhibition is -0.865% (inactive) and the Gaussia minus Italica difference was -2.54%. In addition, the activity change, negative = inhibition under setting [1] was 1.68%.
Regarding `CS(=O)(=O)N1CCCCN2[C@H](CO)[C@H](c3ccc(-c4cccc(C#N)c4)cc3)[C@H]2C1`, the activity change, negative = inhibition is 1.86% (inactive) and the Gaussia minus Italica difference was 3.44%. Besides, under setting [1], the activity change, negative = inhibition came to -1.58%.
On to `CCC(=O)N(C)C[C@H]1[C@H](c2ccc(-c3ccccc3F)cc2)[C@@H](CO)N1C(C)=O`, for which the activity change, negative = inhibition is 3.08% (inactive) and the Gaussia minus Italica difference was -4.34%. For the same compound, under setting [1], the activity change, negative = inhibition turned out to be 7.42%.
As for `COc1cccc(CN2[C@H](CO)[C@@H]3c4ccccc4N(C(=O)c4ccncc4)C[C@@H]32)c1`, the activity change, negative = inhibition is -3.19% (inactive) and the Gaussia minus Italica difference was -7.25%. Further, the activity change, negative = inhibition under setting [1] was found to be 4.06%.
For `C[C@H](CO)N1C[C@H](C)[C@H](CN(C)C(=O)CCN(C)C)OCc2ccccc2-c2c(n(C)c3ccccc23)C1=O`, in that order: 0.0892% (inactive), -6.23% and 6.32%.
For `CCCNC(=O)C[C@H]1CC[C@H]2[C@H](COc3ccc(NC(=O)CC)cc3C(=O)N2C)O1`, in that order: 2.97% (inactive), 4.79% and -1.81%.
Taken in the same sequence, the figures for `O=C(C1CCCC1)N1CC2(C1)[C@H](c1ccccc1)[C@H](CO)N2CCC(F)(F)F` were -0.604% (inactive), -3.36% and 2.75%.
Turning to `CCNC[C@@H]1[C@@H](c2ccccc2)[C@@H](CO)N1C(=O)Cc1ccccn1`, the activity change, negative = inhibition is -0.0686% (inactive) and the Gaussia minus Italica difference stood at -0.642%. For the same compound, the activity change, negative = inhibition under setting [1] stood at 0.573%.
On to `CN(C)C(=O)c1cccc(-c2ccc(C3[C@@H]4CN(S(=O)(=O)c5ccc(F)cc5)C[C@H]3N4)cc2)c1` (some centres undefined), for which the activity change, negative = inhibition was -0.156% (inactive) and the Gaussia minus Italica difference was 4.34%. Further, the activity change, negative = inhibition under setting [1] was -4.49%.
Consider `CCCN1[C@H](C(=O)N2CCCCC2)[C@@H](CO)[C@@H]2Cn3c(ccc(-c4ccccc4F)c3=O)[C@@H]21`, for which the activity change, negative = inhibition was -5.69% (inactive) and the Gaussia minus Italica difference was -5.56%. Besides, the activity change, negative = inhibition under setting [1] is -0.135%.
With `O=C(C[C@@H]1CC[C@@H]2[C@H](COC[C@H](O)CN2Cc2cccc(F)c2)O1)NCc1ccncc1`, the activity change, negative = inhibition is 6.79% (inactive) and the Gaussia minus Italica difference is 9.04%. For the same compound, the activity change, negative = inhibition under setting [1] was found to be -2.25%.
Taken in the same sequence, the figures for `CN1CCN(C(=O)C[C@@H]2CC[C@@H]3[C@H](COC[C@@H](O)CN3Cc3cccc(F)c3)O2)CC1` were 4.3% (inactive), 5.51% and -1.22%.
Regarding `CCCNC(=O)[C@@H]1[C@@H](CO)[C@@H]2Cn3c(ccc(C4=CCCCC4)c3=O)[C@H]1N2CCC`, the activity change, negative = inhibition was 0.23% (inactive) and the Gaussia minus Italica difference is 0.57%. In addition, the activity change, negative = inhibition under setting [1] is -0.339%.
For the compound `CCCNC(=O)C[C@@H]1CC[C@H]2[C@H](COc3ccc(NS(=O)(=O)c4ccccc4C)cc3C(=O)N2C)O1`, the activity change, negative = inhibition is 1.9% (inactive) and the Gaussia minus Italica difference was -5.61%. For the same compound, under setting [1], the activity change, negative = inhibition came out at 7.5%.
With `CN1C(=O)c2cc(NC(=O)c3ccc(F)c(F)c3)ccc2OC[C@H]2O[C@@H](CC(=O)N3CCCCC3)CC[C@H]21`, the activity change, negative = inhibition is -2.75% (inactive) and the Gaussia minus Italica difference is -0.906%. Further, the activity change, negative = inhibition under setting [1] was -1.85%.
Regarding `COc1ccc2c3c(n(C)c2c1)[C@H](CO)N(Cc1ccc(F)cc1)CC31CCN(C)CC1`, the activity change, negative = inhibition is -2.1% (inactive) and the Gaussia minus Italica difference was -2.85%. Under setting [1], the activity change, negative = inhibition was 0.744%.
Regarding `O=C1N[C@H](c2ccccc2)COCc2cn(nn2)CC[C@@H]1Cc1ccc(Cl)cc1`, the activity change, negative = inhibition is -6.57% (inactive) and the Gaussia minus Italica difference was 7.94%. Further, the activity change, negative = inhibition under setting [1] is -14.5%.
Taken in the same sequence, the figures for `CCCNC(=O)N1[C@H](CO)[C@@H]2c3ccccc3N(C(=O)C3CCOCC3)C[C@@H]21` were -1.95% (inactive), -1.27% and -0.682%.
In the case of `O=C(NCC(F)(F)F)[C@H]1[C@H](CO)[C@H]2Cn3c(ccc(-c4ccncc4)c3=O)[C@H]2N1Cc1ccncc1`, the activity change, negative = inhibition was 5.89% (inactive) and the Gaussia minus Italica difference is 7.77%. Also, the activity change, negative = inhibition under setting [1] amounted to -1.87%.
